Experimental data as given in PubChem BioAssay (NCI).
Compounds without any hit were thinned out: in the full panel of roughly 79,000, 15% have a hit. A number with no mark means an inactive call. Calls of active or inactive are those of the source. Cut-off read from the data, not from the text of the source: active = growth inhibition above about 70%; inactive = the rest.

What was measured:
[1] = NCI Yeast Anticancer Drug Screen. Data for the rad50 strain (AID 155);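 note: 0% = growth of vehicle-only cultures of the same strain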; conditions: S. cerevisiae rad50 strain growth inhibition; at 50.0 µM; hits give high values
Summary of the method: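 Vehicle-treated cultures provide the reference for the growth inhibition reported for compound-exposed, repair-deficient yeast.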

[2] = NCI Yeast Anticancer Drug Screen. Data for the mec2-1 strain (AID 157); conditions: S. cerevisiae mec2-1 strain, at 50.0 µM, hits give high values
Summary of the method: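 Test agents were screened against the mec2-1 yeast strain, with defined DNA repair or cell cycle alteration. Growth was scored as inhibition against vehicle-only controls.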

[3] = NCI Yeast Anticancer Drug Screen. Data for the sgs1 mgt1 strain (AID 161);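 note: 0% = growth of cultures given vehicle only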; conditions: S. cerevisiae sgs1 mgt1 strain, at 50.0 µM, hits give high values
Summary of the method: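 Inhibition of yeast growth, normalised to vehicle-treated controls, is reported for a strain bearing genetic alterations in DNA damage repair.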

[4] = NCI Yeast Anticancer Drug Screen. Data for the cln2 rad14 strain (AID 165);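 note: 0% = growth equal to vehicle treated cultures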; conditions: S. cerevisiae cln2 rad14 strain, at 50.0 µM, hits give high values
Summary of the method: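 Growth of compound-exposed yeast (cln2 rad14 genotype) measured and expressed as inhibition relative to vehicle.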

[5] = NCI Yeast Anticancer Drug Screen. Data for the bub3 strain (AID 167); conditions: S. cerevisiae bub3 mutant strain, at 50.0 µM, hits give high values
Summary of the method: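 Mutant yeast screening strain plus compound; vehicle-treated cultures serve as the 0% inhibition reference.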

[6] = NCI Yeast Anticancer Drug Screen. Data for the mlh1 rad18 strain (AID 175); conditions: S. cerevisiae mlh1 rad18 strain growth inhibition; at 50.0 µM; hits give high values
Summary of the method: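 In this whole-cell yeast screen, a strain with altered DNA damage repair is challenged with compound, and its growth is measured against matched vehicle-treated controls.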

Compound | growth inhibition [1] | growth inhibition [2] | growth inhibition [3] | growth inhibition [4] | growth inhibition [5] | growth inhibition [6]
Cc1ccc(OC2CC(n3cnc4ncnc(Cl)c43)OC2Oc2ccc(C)cc2)cc1 (stereo not drawn) | 21% | 2.1% | 13.9% | 8.4% | 13% | –
C[C@@H]1C[C@](O)([C@@H](C)Cl)C(=O)O[C@@H]2CCN3CC=C(COC(=O)[C@]1(C)O)[C@H]23 | -14.2% | -16.1% | -7.95% | -11.1% | 5.7% | -30.6%
C=CCCCCCCCCC(=O)Cl | 33.9% | 3.35% | – | – | – | –
CC/C(=C\c1cccc([N+](=O)[O-])c1)C(=O)O | -9.65% | -25.6% | – | – | – | –
Cc1nc2c(Cl)c(Cl)ccc2s1 | 3.6% | -20.9% | – | – | – | –
CC(C)CC(Br)C(=O)NC(CC(C)C)C(=O)O (stereo not drawn) | -26.2% | -27.9% | – | – | – | –
COC(=O)/C(=N\NC(=S)NN)C(C(=O)OC)C(=O)C(=O)Nc1cccc(C(F)(F)F)c1 (stereo not drawn) | 0.3% | 1.4% | 8.9% | 5.6% | -9.25% | –
CC1(C)Oc2ccc3c(=O)cc(-c4ccc(F)cc4)oc3c2C1C(=O)O (stereo not drawn) | -2.3% | -16.6% | -12.2% | -9.1% | 8.1% | –
CCN(CC)CCN(C)CC(=O)Nc1ccccc1C | 1.9% | 6.3% | – | – | – | –
COc1cc2c(cc1-c1coc3cc(O)ccc3c1=O)OCO2 | -12.6% | -24.3% | -15.6% | 11.2% | -14.3% | –
COc1cc2c(cc1C1COc3cc4occc4cc3C1=O)OCO2 (stereo not drawn) | 5.15% | -33.8% | 4.05% | 6.8% | -4.45% | –
CCOC(=O)C(C)Oc1ccccc1[N+](=O)[O-] (stereo not drawn) | -24.6% | -41.2% | – | – | – | –
CC(C)O/N=C/c1cc(NC(=S)OC(C)C)ccc1Cl | 2.35% | -8.75% | 11.1% | -4.8% | -10.9% | –
Nc1ccc(Nc2nc3ccccc3s2)c(O)c1 | 22.6% | 2.15% | – | – | – | –
NC(=O)NC(CCCN=C(N)N)C(=O)O (stereo not drawn) | -21.4% | -36.3% | – | – | – | –
O=C(O)/C=C\C(=O)Nc1ccccc1NC(=O)/C=C/C(=O)O | 3.45% | -26.1% | – | – | – | –
Cc1c(Cl)cccc1N1C(=O)CC(Sc2ccccc2N)C1=O (stereo not drawn) | 1.05% | -13.9% | – | – | – | –
COC(=O)C/C(=C/C=C1/C(=O)ON=C1C)c1c(C)[nH]oc1=O | -10.9% | -29.9% | – | – | – | –
Clc1cccc(Cl)c1Br | 7.45% | -26.2% | – | – | – | –
Cc1ccc(-c2noc(C)n2)cc1 | -12.9% | 13.2% | -2.75% | -14.2% | 4% | 9.2%
CCCN1CCc2cc(OC)c(OC)cc2C1Cc1ccc(OC)c(OC)c1 (stereo not drawn) | -13.8% | -0.2% | – | – | – | –
COC(=O)C(C(=O)C(=O)NC1Nc2ccc(C)cc2S1)c1nc2ccc(Cl)cc2[nH]c1=O (stereo not drawn) | 18.2% | -12.3% | 11.5% | 21.1% | 13.2% | –
COc1c(OC)c(OC)c2c(c1OC)c(=O)c1ccccc1n2C | 12.6% | 22.9% | 30.8% | 18.8% | 14.4% | –
NC(=S)NS(=O)(=O)c1ccc(N)cc1 | -24.6% | -38.2% | -6% | 4.35% | -16.4% | –
N#[N+]c1c(O)cc(S(=O)(=O)O)c2ccccc12 | -21.6% | -8.45% | – | – | – | –
N#Cc1c(N)oc(-c2cccc([N+](=O)[O-])c2)c1C#N | 24.6% | 28.9% | -19.9% | 10.8% | -6.3% | -16.9%

Compound | growth inhibition [1] | growth inhibition [2] | growth inhibition [3] | growth inhibition [4] | growth inhibition [5] | growth inhibition [6]
Cc1ccccc1NC(=S)Nc1ccccn1 | 22% | -0.3% | – | – | – | –
CC1(c2ccc3ccccc3c2)CCC(=O)O1 (stereo not drawn) | -2.75% | -30% | – | – | – | –
CCCOC(=O)C(=O)C(C#N)c1ccccc1 (stereo not drawn) | 21.1% | -0.35% | – | – | – | –
O=C(CCCCCCCCCCBr)OCc1ccccc1 | -34.2% | -40% | – | – | – | –
Cc1ccc(N2CCOC2=O)cc1N1CCOC1=O | -8.3% | -32.6% | – | – | – | –
CSc1nc(Br)nc2ncn(C3CC(Oc4ccc(C)cc4)C(COc4ccc(C)cc4)O3)c12 (stereo not drawn) | 16.7% | 1.7% | 12.4% | 0.7% | -3.15% | –
COc1ccc(NC(=S)Nc2ccccn2)cc1 | -9.3% | -12.3% | – | – | – | –
c1ccc(N(c2ccccc2)c2ccccc2)cc1 | 5% | -14.7% | 1.9% | 7.1% | -10.4% | –
Cc1ccc(/C=N/Nc2ccccn2)s1 | -10.9% | -12.5% | -2% | 11.4% | -11.2% | –
CCCCCCCCOC(=O)C12Oc3ccc(-c4ccc5c(c4O)C(O)=C4C(=O)CC(C)C(O)C4(C(=O)OCCCCCCCC)O5)c(O)c3C(O)=C1C(=O)CC(C)C2O (stereo not drawn) | 16.4% | 2.95% | 11.4% | 7.6% | 33.6% | –
CCn1c2c(c3ccccc3c1=O)C(=O)c1ccccc1-2 | 12% | 3.9% | 16.8% | 12.8% | -3.85% | –
COc1ccc2cc1Oc1ccc(cc1)CC1c3cc(OC)c(cc3CCN1C)Oc1c(OC)c(OC)cc3c1C(C2)N(C)CC3 (stereo not drawn) | -4.6% | -15.7% | -6.8% | 6.9% | 5.25% | -43.3%
C=C1C(=O)OC2/C=C(\CO)CC/C=C(\CO)CC(OC(=O)C(C)C)C12 (stereo not drawn) | -17% | -13.4% | -16% | 24.4% | -7% | -41.5%
CNC(=S)c1nnsc1N | 1.7% | -0.8% | 21.6% | -2.45% | 6.3% | -0.4%
COc1ccc(/C=C2/NC(=S)N=C2Cl)cc1 | -6.9% | -21.8% | 4.3% | -0.45% | 18.1% | -29%
CNC(=S)/C(=N\Nc1nc[nH]c1C(N)=O)C(N)=S | -3.7% | 7.85% | 38.5% | -0.8% | 15.1% | 21.1%
CCC(=O)C(CC)c1cccc(OC)c1 (stereo not drawn) | 16.6% | -3.8% | 12.2% | 25.3% | 9.55% | 21.4%
CC(=O)C1=C(C)N2C(=NC3=C(CCc4ccccc43)C2c2ccc(Cl)cc2)S1 (stereo not drawn) | 25.9% | -14.6% | 6.85% | 6.25% | -6.9% | 1.5%
COC(=O)C1CCC(=O)N1CN(C(C)=O)c1cccc(O)c1 (stereo not drawn) | 5.8% | 3.3% | 0.2% | 9.75% | -15.7% | -52.3%
NC(Cc1ccc(S(=O)(=O)O)cc1)C(=O)NC(Cc1ccc(S(=O)(=O)O)cc1)C(=O)NC(Cc1ccc(S(=O)(=O)O)cc1)C(=O)NC(Cc1ccc(S(=O)(=O)O)cc1)C(=O)O (stereo not drawn) | -6.5% | 5.65% | 5.2% | -2.3% | 5.85% | 8.85%
Fc1ccc(Nc2nc(Cl)c3[nH]cnc3n2)cc1Cl | 11.5% | 1.45% | 27.6% | 7.6% | 32.6% | -28.7%
C=C(C)C(=O)OC1CC2(C)OC(=CC2=O)C(C)CC2OC(=O)C(=C)C12 (stereo not drawn) | 13.1% | 18.1% | 29% | 25.2% | 33.5% | -34.6%
CCCCCCCCCC(=O)CC(=O)c1c(O)cc(O)cc1O | 87.8% (active) | 91.3% (active) | 12.2% | 22.4% | 31.8% | 91.7% (active)
C/C=C1\NC(=O)[C@H]2CSSCCC=C[C@H](CC(=O)N[C@H](C(C)C)C(=O)N2)OC(=O)[C@H](C(C)C)NC1=O | 26.1% | 35.4% | 26.1% | 51.6% | 58.4% | 33.5%
COc1ccc(-c2nc3ccccc3c(=S)n2OC(C)=O)cc1 | 68.5% | 77.2% (active) | 82.1% (active) | 27.2% | 90.2% (active) | 78.2% (active)
C=C1C(=O)O[C@H]2C[C@@]3(C)[C@H](O)CCC(=C)[C@@H]3[C@@H](OC(C)=O)[C@H]12 | 2.95% | 25.4% | 0.05% | -6.7% | -26.8% | -29.4%
